# Screening data (PubChem)
# MazEF act: increases E. coli MazEF RNase cleavage of RNA | P0AE70 | FAM/BHQ RNA-DNA oligo cleavage fluorescence, 5 h | activation, % at 20 µM | 350,000 compounds, 0.32% hits | AID 504720; in the data active means activation above about 50%
# Target sequence (P0AE70 whole entry, looked up): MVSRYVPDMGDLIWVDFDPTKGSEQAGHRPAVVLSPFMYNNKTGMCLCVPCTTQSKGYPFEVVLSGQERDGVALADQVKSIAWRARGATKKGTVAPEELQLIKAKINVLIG
# Anthrax LF inh2: anthrax lethal factor protease inhibition | 360,000 compounds, 0.12% hits | multiplex microsphere protease cleavage assay, LF | inhibition, % at 10 µM | AID 588501 | P15917; further: plate controls were buffer without enzyme for full effect and enzyme alone for no effect
# Autofluor counter: counter-screen for toxin protease inhibitors: compound fluorescence; 360,000 compounds, 3.1% hits; AID 624483; fluorescence intensity (concentration not given with the values); compound autofluorescence counterscreen, microsphere flow cytometry; active compounds read high; in the data active means fluorescence intensity above about 16000; inconclusive means no clear call, values can overlap the other calls
# BoNT A protease: inhibitors of Botulinum neurotoxin A light chain protease; 360,000 compounds, 0.17% hits; AID 588499; multiplex microsphere protease substrate cleavage, flow cytometry; inhibition, % at 10 µM; further: plate controls were buffer without enzyme for full effect and enzyme alone for no effect
# BoNT F protease: inhibitors of Botulinum neurotoxin F light chain protease. Multiplex microsphere protease cleavage assay, flow cytometry. inhibition, % at 10 µM. 360,000 compounds, 0.22% hits. AID 588497; in the data active means inhibition above about 35%, passing the limit was not always enough; inconclusive means no clear call, values can overlap the other calls; further: plate controls were buffer without enzyme for full effect and enzyme alone for no effect
# VHR inh abs: blocks human VHR1 dual specificity phosphatase | P51452 | inhibition, % at 13.3 µM | 290,000 compounds, 0.52% hits | recombinant VHR phosphatase, pNPP absorbance; in the data active means inhibition above about 50%
# Target sequence (P51452 whole entry, looked up): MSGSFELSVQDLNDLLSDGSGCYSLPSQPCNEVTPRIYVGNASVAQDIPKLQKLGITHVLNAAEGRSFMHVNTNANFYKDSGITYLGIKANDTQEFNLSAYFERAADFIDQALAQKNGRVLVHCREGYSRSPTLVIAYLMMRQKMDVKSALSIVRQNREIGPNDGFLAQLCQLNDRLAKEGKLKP
# * = called active by the depositor; ? = inconclusive; / = no result shown. The list is not random: actives were taken first. Their share in the collection is about 4%. Unless noted, no stated cut-off is given here; in the data, active means inhibition above about 30%; inconclusive means no clear call, values can overlap the other calls; inactive means below that.
SMILES,MazEF act,Anthrax LF inh2,Autofluor counter,BoNT A protease,BoNT F protease,VHR inh abs
COc1ccc(OCCOC(=O)CNC(=O)c2ccc(C)cc2)cc1,2.5,/,/,/,/,/
CCOc1ccc(-c2nc(S(=O)(=O)c3ccccc3)c(NC)o2)cc1,-1.6,-5.2,5222,-1.4,-4.5,18.1
COc1ccc(OCC(=O)N2CCN(Cc3c[nH]c4ccccc34)CC2)cc1,12.9,-4.7,3174,-0.6,-2.9,32.7
COc1cccc(C2c3c(oc4ccc(Cl)cc4c3=O)C(=O)N2c2cc(C)on2)c1OC (stereo not drawn),4.2,-4.7,16528*,-1.3,-2.4,29.5
COc1ccc(-c2csc(NC(=O)CSc3n[nH]c(N)n3)n2)cc1,5.5,-8.1,4518,-0.9,-10.6,8.3
O=C(Nc1ccc(-c2cnco2)cc1)c1ccc(F)cc1F,-5.2,24.5,3173,?,?,26.9
CCC(NS(=O)(=O)c1ccc(C)cc1)C(=O)O (stereo not drawn),-36.9,-1.1,21879*,1.4,0.9,14.0
Cn1c(=O)c2c(nc(NCCCO)n2Cc2cccc(Br)c2)n(C)c1=O,5.8,-0.7,18885*,?,4.5,-9.6
O=C(CSc1cccc(C(F)(F)F)c1)NC(=O)c1ccccc1,-4.3,-0.3,1890,0.2,-2.8,50.8*
O=C1c2cccnc2C(O)N1Cc1ccccc1 (stereo not drawn),6.9,-1.1,11731,-1.3,-13.4,-3.7
O=C(CSc1ncnc2c1oc1ccccc12)NCC1CCCO1 (stereo not drawn),0.5,2.2,7999,0.4,1.3,/
O=C(Nc1cccc(O)c1)c1noc2c1CCCCC2,4.1,-1.4,8104,-0.7,1.8,6.2
CCOc1ccc(-n2c(=S)sc3c(=O)[nH]c(SCC(=O)NCc4ccco4)nc32)cc1,-1.6,-0.5,20051*,?,3.8,4.6
O=C(NNC(=O)c1ccncc1)Nc1ccccc1,4.7,-3.8,5461,0.3,-1.9,17.1
CCCCC(=O)Nc1ccc2c(c1)nc1n2CCSC1,-12.9,9.2,4261,6.6,20.9,4.0
COCC(=O)Nc1cc(OC)c(Cl)cc1OC,9.0,-2.1,3826,0.3,-8.1,-2.0
COc1cc(-c2nc3ccccn3c2NCC2CCCO2)ccc1O (stereo not drawn),6.0,-1.8,11200,0.2,-4.0,20.9
Cc1sc(-c2ccccn2)nc1OC(=O)c1ccc(Cl)c(Cl)c1,6.8,-0.4,23143*,-1.4,-3.3,21.3
Cc1cccc(C)c1NC(=O)CSc1nc2ccccc2c(=O)[nH]1,6.4,-0.3,22821*,?,-1.3,-3.8
COc1ccc(NC(=O)CCCCCN2C(=O)c3ccccc3C2=O)c(OC)c1,6.9,-2.4,3427,2.3,?,-13.1
O=c1c2c3c(sc2n2cnnc2n1CCc1ccccc1)CCCC3,4.2,-4.4,16649*,-1.5,-2.3,-15.7
CCC(c1nnc(SCc2nc3ccccc3s2)n1Cc1ccccc1)N(C)C (stereo not drawn),-11.6,-3.0,4796,1.6,6.9,-0.9
Cc1noc(C)c1C(=O)OC(C(=O)NC1CCCC1)c1ccc(F)cc1 (stereo not drawn),4.7,-1.1,22114*,-5.0,-6.3,6.6
Cn1c(SCc2nc3ccccc3[nH]2)nnc1-c1cccs1,5.2,-1.3,23403*,?,0.5,8.4
Cc1csc(NC(=O)c2oc3ccccc3c2C)n1,1.0,?,?,?,?,/
SMILES,MazEF act,Anthrax LF inh2,Autofluor counter,BoNT A protease,BoNT F protease,VHR inh abs
CCCc1cc(=O)oc2c(C)c(OCC(=O)c3ccc(N4CCCC4)cc3)ccc12,-3.7,1.0,2650,0.2,5.1,57.9*
Cc1ccc(C(=O)c2sc3nsc(C)c3c2N)cc1,61.7*,2.3,2655,3.7,1.9,11.6
COc1ccc(N2C(=O)CC(n3cnc4ccccc43)C2=O)cc1 (stereo not drawn),-4.4,1.3,22109*,?,0.6,-20.8
O=C(Nc1cc(C(=O)N2CCCC2)ccc1N1CCCC1)c1ccccc1F,-1.0,0.2,9877,0.0,-2.1,36.6
CN(Cc1ccccc1)C(=O)c1cc(-c2ccc(Br)cc2)on1,-16.7,-2.8,23868*,-1.3,-2.4,4.3
COc1ccc(C(O)c2nc(/C=C/c3ccc(C(F)(F)F)cc3)cs2)cc1 (stereo not drawn),/,-6.3,3503,-0.1,-4.6,/
CCn1c(CN2CCN(C(=O)c3ccco3)CC2)nc2c1c(=O)n(C)c(=O)n2C,5.6,0.8,21356*,?,5.2,-5.6
N#C/C(=C1\CCCN1)c1nc2ccccc2c(=O)[nH]1,-9.9,-7.2,2929,-1.1,-1.5,17.9
CC(=O)Nc1ccc2oc(-c3cc(F)c(F)cc3Cl)nc2c1,-14.7,3.0,3946,0.6,6.1,7.1
CCc1sc(C(=O)Nc2cc(S(=O)(=O)N3CCOCC3)ccc2OC)cc1C,-25.3,-9.1,3683,0.2,-7.3,/
Clc1ccc(Cn2c(CN3CCCC3)nc3ccccc32)cc1,/,/,/,/,/,35.6
CC(=O)Nc1nc(=S)n(-c2ccccc2)[nH]1,9.7,0.0,22526*,2.0,2.0,-7.7
O=C(NNC(=O)C12CC3CC(CC(C3)C1)C2)c1cccc([N+](=O)[O-])c1,10.2,-0.9,5405,-1.6,2.6,8.5
CCN1C(=O)/C(=C2/C=CC=CN2C)SC1=S,-14.9,-2.3,23187*,-3.4,-9.1,8.2
CCOCCCNC(=O)c1c(C)c(C(=O)OCC)n(C)c1C,0.7,-8.0,18479*,?,8.0,-5.0
CC(=O)Nc1cccc(NC(=O)CSc2nc(C)c(C)c(C)c2C#N)c1,-11.8,-0.1,21241*,?,4.7,-12.0
CC1(C)Cc2c(cnn2-c2ccccc2)C(NC(=O)C2(C(N)=O)CC2)C1 (stereo not drawn),6.2,-3.8,5901,-2.9,-8.9,14.9
COc1ccc(-c2cc(C(F)(F)F)c(C#N)c(SCC(=O)Nc3nc(C)co3)n2)cc1,-22.8,-0.1,9977,1.2,7.4,17.2
CCN1C(=O)C(=Cc2cc(C)n(C3CC3)c2C)C(=O)N(CC)C1=S,676.8*,15.6,2840,41.0*,8.2,0.4
O=C(Cn1nnc(-c2ccc(N3CCOCC3)cc2)n1)OC1CCCCC1,-11.5,-2.8,21996*,1.6,3.6,11.8
CNC(C)c1cc(OC)ccc1OC (stereo not drawn),9.7,-2.6,8908,1.3,13.6,39.1
CC(=O)C(C(C)=O)c1c(Cl)c(O)c(O)c2c(C(=O)c3ccccc3)coc12,-5.1,-12.3,2424,-0.6,-15.9,8.6
